Bioassay records from PubChem BioAssay.
V-ATPase pHluor: yeast V-ATPase proton transport regulation by pHLuorin; response, % at 10 µM; S. cerevisiae, pHLuorin cytosolic pH fluorescence; 350,000 compounds, 0.37% hits; in the data active = response mostly above about 7.3%, no sharp cut-off; inactive = mostly below about 5.4%; note: actives read high
tim23-1 inh: inhibits growth of tim23-1 mutant yeast | 330,000 compounds, 1.3% hits | S. cerevisiae tim23-1 growth, BacTiter-Glo luminescence, 24 h | inhibition, % at 20 µM;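 active = growth inhibition of the mutant yeast at or above 50%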;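 note: temperature-sensitive mutant grown at 25 °C; plate controls were DMSO-treated mutant yeast for no effect and medium wells lacking yeast for full effect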
NALP1 inh: blocks the NALP1 inflammasome reconstituted in yeast. 280,000 compounds, 0.61% hits. inhibition, % at 10 µM. S. cerevisiae NALP1/ASC/caspase-1 growth, X-gal OD620, 72 h; in the data active = inhibition mostly above about 24%, no sharp cut-off; inactive = mostly below about 32%
TIM10 inh: TIM10 yeast growth inhibition; 330,000 compounds, 1.4% hits; AID 463195; inhibition, % at 10 µM; S. cerevisiae TIM10 strain growth, BacTiter-Glo luminescence, 24 h;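 active = inhibition of 40% or more at the single tested concentration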;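 note: wild-type TIM10 isogenic control strain grown at permissive 25 °C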
NLRP3 yeast inh: blocks the NALP3 inflammasome reconstituted in yeast | Yeast reconstituted NLRP3/ASC/caspase-1, beta-gal luminescence, 24 h | inhibition, % at 10 µM | 330,000 compounds, 0.39% hits | AID 2825;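 active = inhibition of 50% or more; inactive = inhibition below 50%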;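 note: plate controls were induced DMSO wells for no effect and uninduced yeast grown without galactose for full effect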
tim10-1 inh: growth inhibitors of tim10-1 mutant yeast; S. cerevisiae tim10-1 ts strain growth, BacTiter-Glo, 24 h; 330,000 compounds, 2.2% hits; inhibition, % at 20 µM; AID 463190;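 active = inhibition of at least 40%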;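 note: mutant grown at 25 °C; 0% = DMSO wells with yeast and 100% = wells holding no yeast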
tim10-1 confirm: tim10-1 yeast growth inhibition, confirmed. shares compounds with tim10-1 inh. S. cerevisiae tim10-1 ts strain growth, BacTiter-Glo, 24 h. inhibition, % at 20 µM. 7,400 compounds, 56% hits;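 active = inhibition of yeast growth at or above a set limit in either of two repeat tests at 20 µM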;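 note: tim10-1 mutant grown at permissive 25 °C to find synthetic lethal compounds; 0% = DMSO yeast wells and 100% = medium wells without yeast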
The depositor's hits bear a star; / = no result given. In the library only some 4.2% were active in any assay of this set; here they are far more common.

SMILES	V-ATPase pHluor	tim23-1 inh	NALP1 inh	TIM10 inh	NLRP3 yeast inh	tim10-1 inh	tim10-1 confirm
COc1ccc(S(=O)(=O)n2oc(=O)cc2-c2ccccc2)cc1	1	14	12	14	-37	43*	20
CN(C)CCCN(C(=O)c1cc(-c2cccs2)nc2ccccc12)c1nc2c(F)cccc2s1	-1	-3	22	30	27	37	/
Cc1cccc(C)c1NC(=O)CCCn1nc(C)c2c(C)n(-c3ccccc3)nc2c1=O	0	13	5	3	15	28	/
Cc1ccc2cccc(OCc3ccc(Br)cc3)c2n1	3	39	9	40	40	44*	17
COC(=O)C1=NNC(C(=O)c2ccco2)C1c1ccccc1 (stereo unspecified)	0	5	3	13	22	6	/
Cc1ccc(NC(=S)NNC(=O)CSc2nc3ccccc3c(=O)n2-c2ccc(C)cc2)cc1	-3	37	10	33	-2	57*	34*
O=C(Nc1ccccc1)c1ccc2c(c1)OCCO2	3	44	-1	29	37	-2	/
CC1(C)CC(=O)C2=C(C1)N=C1c3ccccc3C(=O)C1C2c1ccc(Cl)cc1 (stereo unspecified)	2	32	24	35	13	44*	31*
COc1ccc(C(=O)O/N=C(\N)c2ccc(Br)cc2)cc1	-3	31	22	39	35	43*	53*
CC(NNC(=S)N1CCN(c2ccccn2)CC1)c1nccc2ccccc12 (stereo unspecified)	-4	/	/	/	/	/	/
Cc1c([N+](=O)[O-])c(C(=O)Sc2ccc(Br)cc2)nn1C	-3	24	5	16	10	47*	46*
O=C(COC(=O)c1cc([N+](=O)[O-])ccc1Cl)NCCc1ccccc1	4	41	/	2	14	8	/
c1ccc2c(c1)OCC(c1csc3ncnc(N4CCCCC4)c13)O2 (stereo unspecified)	5	48	36	29	-29	41*	24
CCCCn1c(N)c(N(CCOC)C(=O)c2cc(-c3ccccc3Cl)nc3ccccc23)c(=O)[nH]c1=O	-3	3	/	5	14	-1	/
O=C(/C=C/c1cccc(Cl)c1)OCc1cn2cc(Cl)ccc2n1	-2	28	11	20	6	43*	29
CC1=NN(C(=O)c2ccc(Cn3nc(C)c(Br)c3C)cc2)C(O)(C(F)(F)F)C1 (stereo unspecified)	1	33	15	27	7	41*	22
COc1cc(C(=O)Nc2ccccc2N2CCCCC2)cc(OC)c1OC	-1	42	13	23	21	25	/
CCOc1ccc(-n2ccnc(SCC(=O)NCCc3ccccc3)c2=O)cc1	1	37	/	25	13	6	/
O=C(NCc1ccco1)C(=O)c1cn(CC(=O)N2CCCCC2)c2ccccc12	-4	20	-6	16	9	22	/
CCOc1cc(/C=C2\C(=N)N3N=C(S(C)(=O)=O)SC3=NC2=O)ccc1OCCOc1cccc(OC)c1	-5	17	-12	9	22	16	/
CCOC(=O)C1=C(CC)Nc2ccccc2N=C1NC(=O)c1oc2ccccc2c1C	-3	29	6	27	5	43*	-8
OC(COc1cccc2ccccc12)CN1CCCC1 (stereo unspecified)	-3	9	15	12	4	8	/
Cc1nc2cc(S(=O)(=O)N3CCC(C(=O)O)CC3)ccc2n1C1CCCC1	-4	7	4	-3	8	8	/
O=C(Nc1cccc2ccccc12)N1N=CCC1c1ccccc1 (stereo unspecified)	-4	42	/	23	9	44*	29
Cc1ccc2c(c1)N(CC(=O)NC1CCCCCC1)C(=O)c1cccnc1O2	-4	15	7	10	10	-8	/
SMILES	V-ATPase pHluor	tim23-1 inh	NALP1 inh	TIM10 inh	NLRP3 yeast inh	tim10-1 inh	tim10-1 confirm
Cc1cc(C)cc(OCC(=O)N2N=C(C(F)(F)F)CC2(O)C(C)(C)C)c1 (stereo unspecified)	-11	46	6	15	20	46*	34*
COc1ccccc1N1CCN(C2CCN(C(=O)COc3cccc(C)c3)CC2)CC1	-2	5	38	6	2	15	/
CCCCCCCCCCOC(=O)Cn1c(COc2ccccc2C)[n+](C)c2ccccc21	6	-18	1	25	30	70*	-63
CCN(CC)c1ccc(/C=N/NC(=S)NC)c(O)c1	-3	28	4	28	40	-14	/
CC(NC(=O)c1ccc(F)cc1)c1nc2ccccc2n1Cc1ccccc1F (stereo unspecified)	-1	27	15	8	4	42*	29*
CC(=O)c1ccc(NC(=O)CCC(=O)OCC(=O)c2cccc([N+](=O)[O-])c2)cc1	-2	8	11	-1	11	12	/
Cc1oc2cc(O)ccc2c(=O)c1Oc1ccccc1	-4	12	5	-2	7	0	/
CSc1nc2nccc(-c3ccc4c(c3)OCO4)n2n1	-14	2	-9	29	-1	32	/
COc1ccc(C(=O)Nc2ccc(Cl)cc2C(=O)NCc2ccco2)cc1	0	5	7	-7	-1	2	/
O=C(/C=C/c1ccc(OC2CSC2)cc1)c1ccccc1	1	26	6	23	40	44*	33*
COc1ccc(NC(=O)c2sc3nc(N4CCOCC4)c4c(c3c2N)CC(C(C)C)OC4)c(OC)c1 (stereo unspecified)	-8	1	5	-5	15	43*	4
COc1ccc(OCCCC(=O)Nc2cccc([N+](=O)[O-])c2)cc1	3	9	33	-24	27	18	/
Clc1ccc(-c2nnc3sc(-c4ccc(Br)o4)nn23)cc1	1	-5	-8	-29	6	-29	/
O=C1CN(c2ccccc2)C(=S)N1c1ccccc1	2	42	16	4	13	18	/
CC(=O)c1ccc(S(=O)(=O)N2CCN(C(=O)c3ccc(-n4nc(C)c(Cl)c4C)cc3)CC2)cc1	9	20	/	13	27	41*	19
COc1cc(/C=N/NC(=O)c2nnn(-c3nonc3N)c2C(C)C)ccc1OCc1ccc(F)cc1	-1	4	2	9	19	43*	-1
CN(C(=O)c1ccccc1C(=O)OCC(=O)Nc1ccc(OC(F)F)cc1)c1ccccc1	-3	30	/	9	22	43*	24
Clc1cccc(/C=N/Nc2ncnc3ccccc23)c1	1	35	-4	39	21	40*	18
Cc1ccc(-c2nn(-c3ccccc3)c3[nH]c(=O)c(CNCCN(C)C)cc23)cc1	/	/	9	/	/	/	/
CC(=O)Nc1nc(-c2ccccc2)nc(-c2ccccc2OC(C)=O)n1	/	39	-4	29	12	48*	16
CC(=O)CCc1oc2ccc(C)cc2c1-c1ccc(C)o1	5	36	11	33	4	46*	58*
CSC1=C(C#N)C(c2ccccc2Cl)C2=C(N1)c1ccccc1C2=O (stereo unspecified)	-2	47	-4	30	10	46*	28
CC(C)(C)c1ccc(OCC(=O)NNC(=S)NC(=O)c2ccco2)c(Br)c1	3	27	11	32	43	22	/
